Rows were chosen to be rich in hits. Some 2.4% of all compounds tested hit in one or more screens of this group.
Nrf2 ARE act: activators of Nrf2 (ARE) signaling; 410,000 compounds, 0.31% hits; Potency, µM (titrated, usually from 46.1 µM), most hits filed as activators; AREc32 ARE-luciferase reporter (MCF7-derived line), luminescence, 24 h; also: nearly all actives have a fitted effect of over 65% in size
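Each well held 1000 AREc32 cells, which were incubated with compound for 24 hr at 37 deg C after overnight attachment, and ARE reporter activity was quantified by firefly luciferase luminescence.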
Nrf2 inh: Nrf2 pathway inhibition. AID 504444. Potency, µM (titrated, usually from 46 µM), actives largely listed as inhibitors. A549 ARE-Fluc reporter, luciferase luminescence, 18-24 h. 360,000 compounds, 2.1% hits; also: nearly all actives have a fitted effect of over 60% in size
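Concentration-response testing used A549 ARE_Fluc cells at 5000 cells/well. Following an 18-24 h compound incubation, viability was read by fluorescence (Ex 405/Em 525) and luciferase output by luminescence.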
Epigenetic derep: epigenetic control regulation, reporter derepression; murine LDR cells, GFP reporter derepression, 30 h; Potency, µM (top dose mostly 53.9 µM), hits mostly activators; 280,000 compounds, 0.2% hits; AID 1865; also: nearly all actives have a fitted effect of over 60% in size
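In this reporter-derepression format, murine cells bearing a silenced integrated CMV-GFP locus incubate with test compound (30 h, 37 C), then are washed and imaged; fluorescent objects of 20–120 um count as induced cells.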
A549 tox: kills or reduces viability of A549 cells in Nrf2 counter-screen. 390,000 compounds, 0.16% hits. Potency, µM (series often up to 46 µM), hits mostly inhibitors. A549 ARE-Fluc cells, CellTiter-Fluor viability, 18-24 h. AID 504648
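Cytotoxicity counterscreen: CellTiter-Fluor fluorescence was measured in A549 ARE_Fluc cells after 18-24 h of compound exposure in a concentration series. The subsequent BugLite luminescent read reports ARE-luciferase activity.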
PINK1 expr mod: PINK1 expression modulation. PINK1 immunofluorescence, high-content cytometry, 24 h. Potency, µM (titrated, usually from 76.6 µM), hits mostly activators. 410,000 compounds, 0.2% hits; active = well fitted activation curve with a large enough effect; inconclusive = small, poorly fitted or top-dose-only effect; cell line not stated here; also: nearly all actives have a fitted effect of over 65% in size
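PINK1 protein level read as immunofluorescence by microplate cytometer in a fixed, stained stable cell line after 24 h exposure to five compound concentrations, with CCCP as control.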
A number is an active result; - = inactive; ? = inconclusive; . = no result shown; [ ] = remark or other dose. Unless noted, calls follow the shape of the dose curve; as a rule, active = well fitted curve in the direction sought with a large enough effect; inconclusive = small, poorly fitted or top-dose-only effect, or another doubt; inactive = no such curve, though single readings can be large; an effect the other way counts as inactive or inconclusive.

SMILES | Nrf2 ARE act | Nrf2 inh | Epigenetic derep | A549 tox | PINK1 expr mod
c1ccc(-c2cnc(-c3ccccc3)nn2)cc1 | 2.82µM | - | . | - | -
CCOc1cccc(-c2c(C(=O)N/N=C/c3sccc3C)nnn2-c2nonc2N)c1 | - | 16µM | . | - | -
Cc1ccc(C(=O)N/N=C/c2ccc(-c3ccc(Br)cc3[N+](=O)[O-])o2)o1 | 7.9µM | ? | . | - | -
CC(C)c1nc(C(=O)N2CCOc3ccc(CN4CCN(c5ccccn5)CC4)cc3C2)cs1 | . | . | . | . | -
CCNc1nc(NC(C)(C)C)nc(N2CCCC2)n1 | - | - | - | ? | -
COc1ccc(Oc2nc3c(C)cccn3c(=O)c2/C=C(\C#N)c2nc3ccccc3[nH]2)cc1 | - | - | 4µM | - | ?
CCCC(=O)NC1CCCc2c1cnn2-c1ccc(C)c(C)c1 (stereo unspecified) | - | - | . | - | -
COc1ccc(C(=O)NC2CCCc3c2cnn3-c2ccc(C)c(C)c2)c(OC)c1OC (stereo unspecified) | - | 13µM | . | - | -
Nc1nc2sc3c(c2cc1C(=O)NCC(=O)O)CCCC3 | - | 8.2µM | . | - | -
CCOc1ccc(-c2nonc2NC(=O)c2oc3ccc(F)cc3c2C)cc1 | - | - | - | - | -
CCCCC(CC)C(=O)Nc1ncc([N+](=O)[O-])s1 (stereo unspecified) | - | 9.2µM | - | 18µM | ?
Oc1ccc(NC(=S)Nc2ccc(F)cc2)cc1 | - | - | . | - | -
O=C(NCc1ccco1)c1nc2ccccc2s1 | 13µM | ? | - | -[1.84 µM] | ?
Cc1cc2c(s1)c1cnn(Cc3ccc(C#N)cc3)c(=O)c1n2C | . | - | . | - | .
C[C@@H]1C[C@@H]2[C@H]3CCC4=CC(=O)C=C[C@]4(C)[C@]3(F)[C@@H](O)C[C@@]2(C)[C@@]1(O)C(=O)CO | . | . | - | . | .
CN(c1ccc(C(=O)Nc2cccc(O)c2)cc1)S(=O)(=O)c1ccccc1 | - | - | . | - | -
CCN(CC)S(=O)(=O)c1ccc(Cl)c(NC(=S)NC(=O)C2CCCC2)c1 | - | 8.2µM | . | - | ?
Cc1ccc(NC(=O)CN2C(=O)NC3(CCCCC3)C2=O)cc1S(=O)(=O)N1CCOCC1 | - | - | . | - | -
O=C(CNC(=O)C1CCCCCC1)OC(C(=O)Nc1cc(C(F)(F)F)ccc1Cl)c1ccccc1 (stereo unspecified) | . | - | . | - | .
COC(=O)c1c(NC(=O)CN2C(=O)NC3(CCCCC3C)C2=O)sc2c1CCC2 (stereo unspecified) | - | 16µM | . | - | -
Cc1cnc(-n2ncc(C(=O)NCCN3CCOCC3)c2C2CC2)nc1-c1cccs1 | . | . | . | . | -
O=c1c2ccccc2nc(SCc2nnc(-c3ccccc3Br)o2)n1-c1ccccc1 | - | 10µM | - | - | -
Cc1cccc(N2CCN(C(=O)Cc3c(C(=O)O)c(C)cn3C)CC2C)c1 (stereo unspecified) | - | . | - | - | -
O=C(Nc1cc(Sc2ccccn2)cc([N+](=O)[O-])c1)c1cccc(F)c1 | - | 18µM | - | - | -
CCOC(=O)NC(=O)/C(C#N)=N\Nc1ccc(Cl)cc1 | - | . | - | - | -
SMILES | Nrf2 ARE act | Nrf2 inh | Epigenetic derep | A549 tox | PINK1 expr mod
COc1ccc(N(Cc2ccccc2)S(=O)(=O)c2cccc(C(=O)Nc3ncccc3C)c2)cc1 | - | 18µM | . | - | -
CCc1ccc(NC(=O)CCn2c(-c3ccc(OC)cc3)cc(C(C)=O)c2C)cc1 | - | . | - | - | -
CSc1nc2nc(C)cc(-c3ccccc3)n2n1 | - | - | - | - | -
COCCn1nnnc1C(c1ccc(OC)c(OC)c1)N1CCN(c2nc3ccccc3s2)CC1 (stereo unspecified) | - | 9.2µM | - | - | -
COc1cc(/C=C2\SC(=O)N(Cc3ccc(Cl)cc3)C2=O)cc([N+](=O)[O-])c1O | - | 15µM | -[10.1 µM] | 15µM | -
O=C(Nc1ccccn1)c1cc2cc([N+](=O)[O-])ccc2s1 | - | - | - | - | -
CCc1c(C)nc2ncnn2c1N1CCCC(C(=O)NCc2cccs2)C1 (stereo unspecified) | - | ? | - | - | -
COc1ccc(NC(=O)NC(C)c2c(-n3cccc3)sc3c2CCN(C)C3)c(OC)c1 (stereo unspecified) | - | - | - | - | -
CCn1nc(C)cc1C(=O)NC1CCCc2c1cnn2-c1ccc(C)c(C)c1 (stereo unspecified) | - | 12µM | . | - | -
CCOc1ccc(N2C(=O)C(CC(=O)Nc3ccccc3)N(Cc3ccccn3)C2=S)cc1 (stereo unspecified) | - | 23µM | - | ? | ?
CSc1ccc(S(=O)(=O)Nc2ccc3c4c(cccc24)CC3)cc1 | - | 18.4µM | - | ? | ?
O=S(=O)(c1ccc(-c2csc(Nc3ccc(Br)cc3)n2)cc1)N1CCCC1 | - | 8.2µM | - | - | -
Cc1c(C(=O)Nc2nonc2-c2ccc(F)cc2)oc2ccc(F)cc12 | - | ? | . | ? | 28µM
CCc1nnc(NC(=O)CSc2nc3cc4c(cc3cc2CC)OCCO4)s1 | - | - | - | -[1.84 µM] | 11µM
O=C(Nc1ccc(Oc2ccccc2)nc1)C1CCN(Cc2ccco2)CC1 | - | - | . | - | -
O=C(NC(=S)Nc1ccccc1Cl)C1CC1 | - | ? | . | - | -
CC1Oc2ccccc2OC1C(=O)Nc1ccccn1 (stereo unspecified) | 7.1µM | - | - | - | -
Cc1ccc(-n2cc(C(=O)OCc3ccc(Cl)cc3)c3ccccc3c2=O)cc1 | - | . | - | - | -
Cc1ccc(-c2c(C(=O)N3CCN(c4cccc(C)c4)C(C)C3)oc(=O)c3ccccc23)cc1 (stereo unspecified) | - | ? | - | - | -
O=S(=O)(c1ccc(-c2csc(Nc3ccc(F)cc3)n2)cc1)N1CCCC1 | - | 18µM | - | - | -
COc1cccc(CNC(=O)c2c(OC)cc(=O)n3c2CCN(C(=O)c2cc(F)cc(F)c2)CC3)c1 | . | . | . | . | -
O=C1CCCN1c1ccc(S(=O)(=O)Nc2cccnc2)cc1 | - | - | - | - | -
Cc1cc(C(C)(C)C)oc1C(=O)N(CC(=O)NC1CCCC1)c1cccc(C(F)(F)F)c1 | - | 21µM | - | ? | -
Cc1cc(Br)ccc1NC(=S)Nc1cccc([N+](=O)[O-])c1 | - | - | - | - | 40µM
COc1ccc(CNCc2ccccc2)cc1COc1ccc(NC(C)=O)cc1 | . | - | . | - | -
SMILES | Nrf2 ARE act | Nrf2 inh | Epigenetic derep | A549 tox | PINK1 expr mod
COc1ccc(NC(=O)CC2C(=O)N(c3ccc(Cl)cc3)C(=S)N2CCc2ccccn2)cc1 (stereo unspecified) | ? | ? | - | - | 28µM
COc1ccc(NC(=O)CCOc2ccccc2F)cc1S(=O)(=O)N1CCCCC1 | - | 21µM | . | - | -
CN(Cc1cnc2ccccn12)C(=O)c1cc(NC(=O)c2ccccc2)cc2ncn(C3CCCC3)c12 | . | . | . | . | -
COC(=O)c1c(NC(=O)c2cccnc2)sc(C(=O)N(C)C)c1C | - | ? | - | - | -
CCn1c(=O)c([N+](=O)[O-])c(NCc2ccco2)c2ccccc21 | 8.9µM | - | - | ? | -
CCOC(=O)c1c(NC(=O)COc2ccc(OC)cc2)sc(C(=O)N(CC)CC)c1C | - | 23µM | - | - | -
Cc1cccc(C)c1NC(=O)COC(=O)c1cccc2c1C(=O)c1ccccc1C2=O | - | 18.4µM | ? | - | ?

Compound activity from PubChem.
